Screening data as filed in PubChem BioAssay.
Compounds with a hit are over-represented: about 2.3% of the library has one in this group of screens.
CHRM1 PAM = human M1 muscarinic receptor positive allosteric modulators, primary screen, CHO-K1 cells, Fluo-8 calcium fluorescence, 1536-well; CHO-K1 hM1, ACh EC20; 0% = ACh EC20, 100% = maximal ACh; activation, % at 3 µM; hit rate 0.088% among 360,000; AID 588819, 2011; in the data active means activation above about 19%, passing the limit was not always enough
Target sequence (P11229 whole entry, looked up): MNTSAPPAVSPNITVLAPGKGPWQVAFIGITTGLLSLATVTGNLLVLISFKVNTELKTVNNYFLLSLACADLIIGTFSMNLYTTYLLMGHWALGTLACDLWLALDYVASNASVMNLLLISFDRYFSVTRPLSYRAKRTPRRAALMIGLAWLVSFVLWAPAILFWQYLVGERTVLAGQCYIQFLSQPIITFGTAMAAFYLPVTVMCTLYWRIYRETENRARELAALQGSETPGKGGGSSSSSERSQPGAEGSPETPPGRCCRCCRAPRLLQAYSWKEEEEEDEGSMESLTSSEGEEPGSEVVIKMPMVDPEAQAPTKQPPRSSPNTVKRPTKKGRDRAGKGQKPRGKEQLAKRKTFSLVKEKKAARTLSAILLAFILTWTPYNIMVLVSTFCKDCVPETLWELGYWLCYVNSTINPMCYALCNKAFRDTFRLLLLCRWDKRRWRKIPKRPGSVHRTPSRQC
M1 antag = human M1 muscarinic receptor antagonists, primary screen, CHO-K1 cells, Fluo-8 calcium fluorescence, 1536-well; inhibition, % at 3 µM; CHO-K1 hM1, ACh EC80 antagonist; hit rate 1.3% among 360,000;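 active means percent inhibition above its own plate's cutoff, namely the mean of that plate's compound wells plus 3 SD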;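 further: peak over basal fluorescence ratio during 140 s after agonist addition; 0% = ACh EC80 plus DMSO and 100% = DMSO alone without agonist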
CHO-K1 Ca ag = counter-screen for M1 agonists: effect in parental CHO-K1 cells. Fluo-8 calcium fluorescence; scaled to maximal ATP response, vehicle zero. activation, % at 3 µM. hit rate 0.48% among 360,000; in the data active means activation above about 15%;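 further: untransfected CHO-K1 host cells lacking M1 receptor as counterscreen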
CHO-K1 Ca antag = nonselective inhibitor or artifact in parental CHO-K1 cells. ATP-induced calcium, Fluo-8 fluorescence. inhibition, % at 3 µM. hit rate 0.6% among 360,000;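 active means inhibition above a per-plate cutoff, the plate's mean sample inhibition plus 3 SD, cut at about 24% in these data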;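 further: 0% = DMSO plus EC80 ATP and 100% = DMSO alone without ATP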
M1 PAM parental = nonselective calcium activators in parental CHO-K1 cells, primary screen, counter-screen for M1 PAM project, cell-based, Fluo-8 calcium fluorescence, full deck, 1536-well | ATP EC20; 0% at ATP EC20, 100% at ATP max | activation, % at 3 µM | hit rate 0.02% among 360,000;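 active means activation above the run cutoff, the mean activation of all test compounds plus 3 SD, cut at about 40% in these data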;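 further: peak over basal fluorescence ratio in a 140 s read after ATP addition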
CHRM1 agonist = human M1 muscarinic receptor agonists, primary screen, Fluo-8 calcium fluorescence, CHO-K1 cells, HTS | hit rate 0.33% among 360,000 | AID 588814, 2011 | CHO-K1 hM1, agonist mode; 0% DMSO, 100% acetylcholine EC100 | Muscarinic acetylcholine receptor M1 (Homo sapiens), P11229 | activation, % at 3 µM;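 active means activation above the run's mean compound activation plus 3 SD, cut at about 16% in these data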;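 further: peak over basal fluorescence ratio within a 140 s kinetic read after compound addition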
Active calls of the source: *; nt = not tested or not shown.

SMILES	CHRM1 PAM	M1 antag	CHO-K1 Ca ag	CHO-K1 Ca antag	M1 PAM parental	CHRM1 agonist
CC1CCN(C(C)C(=O)Nc2ccc(S(=O)(=O)N3CCCC3)cc2)CC1 (centres undefined)	-30	101*	0	1	-16	-9
COc1cccc(C(=O)NCC(c2ccc3c(c2)OCO3)N2CCN(c3ccc(F)cc3)CC2)c1 (centres undefined)	-26	28*	1	0	-12	-7
CCC(c1nnnn1C1CCCC1)N1CCN(C/C=C/c2ccccc2)CC1 (centres undefined)	-4	-20	6	-10	14	-3
O=C(c1ccccc1)N1N=C(c2ccc(F)cc2)CC1(O)C(F)(F)F (centres undefined)	7	-6	-1	-14	-3	-6
S=C(NCc1ccco1)NCc1ccco1	11	-18	0	-9	12	-3
CCSc1ccc2c(c1)N(CCCN1CCN(C)CC1)c1ccccc1S2	-19	22	3	7	14	-6
CCOc1ccccc1CNC(=O)Cn1ccc2cc(S(=O)(=O)N3CCC(C)CC3)ccc21	5	-8	1	-17	15	-3
Cc1ccc(S(=O)(=O)n2c(C)nc3cc(C)ccc32)cc1	1	-2	0	-10	3	-1
Cn1c(=O)c(C(=O)COc2ccc(C#N)cc2)c(N)n(Cc2ccccc2)c1=O	-6	9	34*	-6	2	28*
COCCn1nnnc1CN1CCN(C(=O)c2ccco2)CC1	1	-7	1	-14	7	-6
CC(=O)Nc1ccc2c(c1)CN(c1cc(C)ccc1C)CO2	-4	2	8	25*	-14	2
CN(CC1CCCN(CCc2ccc(Cl)cc2)C1)C(=O)C(=O)c1ccco1 (centres undefined)	-19	44*	0	0	-4	-5
O=C(O)c1ccc(NC(=S)NC(=O)c2cccc(COc3ccccc3)c2)cc1	5	4	0	-11	19	-4
CCOC(=O)COc1nc(-c2ccccc2)cc(-c2ccco2)c1C#N	-22	40*	1	0	15	-5
COc1ccc(C(c2c(C)n(C)n(-c3ccccc3)c2=O)c2c(C)n(C)n(-c3ccccc3)c2=O)cc1OC	7	-8	0	-3	0	-3
O=C1N(Cc2cccc(Cl)c2)C[C@@H]2C[C@@H](c3ccccn3)N3CCC[C@@]123	-4	-9	1	-12	20	-6
CN(CC(=O)Nc1ccc(F)c(F)c1F)C(=O)CCCSc1nc2ccccc2[nH]1	0	1	1	-4	-6	-2
O=C(O)c1ccc(-c2ccc(/C=N/Nc3ccc([N+](=O)[O-])cc3)o2)cc1	2	10	10	12	-10	18*
CSCCC(NC(=O)c1ccco1)C(=O)NCC1CCCCC1 (centres undefined)	24*	-24	0	-18	2	-1
O=C(COC(=O)Cc1ccc(S(=O)(=O)N2CCOCC2)s1)Nc1ccccc1Cl	-8	14	0	1	-9	-1
O=C(NCCn1cc(SCc2ccccc2F)c2ccccc21)c1c(F)cccc1F	-20	32*	4	-3	30	-5
CN1CCN(c2ncnc3c2ncn3[C@H]2CN(Cc3ccc(F)cc3)C[C@@H](CO)O2)CC1	-9	22	0	25*	-13	-3
CN(C)c1ccc(/C=N/n2c(-c3ccccc3Br)n[nH]c2=S)cc1	-25	32*	2	-4	13	-6
CC(O)c1c(-c2ccccc2)nn(C)c1Cl (centres undefined)	1	0	0	28*	-13	-7
CC(C)CN1Cc2ccccc2Oc2cc(Br)ccc2S1(=O)=O	16	-11	5	-14	41*	29*
SMILES	CHRM1 PAM	M1 antag	CHO-K1 Ca ag	CHO-K1 Ca antag	M1 PAM parental	CHRM1 agonist
Cc1ccc(OCC(=O)Nc2ccc3c(c2)OC(F)(F)O3)c([N+](=O)[O-])n1	-27	49*	4	-9	24	-14
N#CC1=C(N)Oc2n[nH]c(-c3ccccc3)c2C1c1cccnc1 (centres undefined)	5	-8	0	1	7	-3
O=C(Nc1ccc(C(=O)N2CCCC2)cc1)c1cc(F)c(F)cc1Cl	-3	3	1	2	-2	-1
Cc1ccc(NS(=O)(=O)c2ccc(-n3cccn3)cc2)cc1F	-7	10	5	-7	4	1
COCOc1cccc(CN2CCC(C)(Oc3ccc(C(C)=O)cc3)C2)c1 (centres undefined)	-10	29*	-1	13	1	-9
COc1ccc(CCNC(=O)c2cc3ccc(Cl)cc3nc2N)cc1	nt	nt	12	33*	-8	nt
CCN(CC(=O)Nc1ccc(NC(C)=O)cc1)C(=O)c1cc(-c2ccccc2Cl)nc2ccccc12	-16	41*	8	3	-5	0
Cc1ccn2c(NCc3ccccc3)c(-c3cccc(SC4CCCCC4)c3)nc2c1	-10	10	0	-20	8	-7
CCN(CC(=O)Nc1ccc(Br)cc1)C(=O)c1nc2nc(C)cc(C)n2n1	0	7	0	8	-18	-4
Cc1cccc(OCC(=O)Nc2ccc3c(c2)nc(CCN2CCCCC2)n3C)c1	-9	11	1	1	-3	-6
CCC(C)NS(=O)(=O)c1cc2c3c(c1)CCC(=O)N3CCC2 (centres undefined)	11	-3	0	2	-1	1
COc1cc2c(cc1NC(=O)CN1CCN(S(=O)(=O)c3ccc(C)cc3)CC1)oc1ccccc12	23*	-31	0	12	-6	15
COc1cc(NC(=O)C2CSC3(C)CCC(=O)N23)c(OC)cc1Cl (centres undefined)	8	-8	13	9	2	-3
Cc1ccc(-c2cnc3c(c2)C(=O)N([C@H](C)CO)C[C@@H](C)[C@@H](CN(C)C(=O)Cc2ccccc2)O3)cc1	14	-21	0	-6	11	-8
c1ccc(OCCN2CCN(C(c3ccccc3)c3ccccc3)CC2)cc1	-25	52*	1	-17	15	-8
COc1cccc(-c2ccc(NC(=O)C3CCCN(Cc4nccn4C)C3)cc2)c1 (centres undefined)	-7	3	1	4	-17	-4
CCn1ccnc1CNC(=O)c1ccc2oc(C(C)C)nc2c1	-17	57*	1	-9	10	-6
CCOC(=O)C1CCCN(C2=C(NS(=O)(=O)c3ccc(Br)cc3)C(=O)c3ccccc3C2=O)C1 (centres undefined)	-20	30	4	5	-9	41*
COc1ccccc1N1CCN(CC(=O)NCC2CCCO2)CC1 (centres undefined)	11	-3	0	27*	-9	0
O=C(CN(CC1CCCO1)C(=O)CNS(=O)(=O)c1ccccc1)NCCc1ccccc1 (centres undefined)	2	-4	0	-11	-7	-4
